According to PubChem BioAssay (NCI):
Values joined by “and” are separate entries in the source; they are usually repeats but may differ in a detail not shown here. Equal entries are not always repeated. The panel holds about 83,000 compounds, 20% with a hit somewhere; the sample as a whole holds those more often.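 Step 1: grow cells in 96-well plates. Step 2: add test compound at a single concentration. Step 3: incubate 48 h. Step 4: record percent growth.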 Active and inactive are the calls of the source. The calls were made as follows: active = growth percent below 10; inactive = the rest.

How the values were obtained:
Test in all cases: NCI-60 one-dose screen, 48 h (100 = growth as untreated, 0 = no growth, -100 = all killed)
Conditions in all cases: 10 µM unless noted
[1] = system: DU-145 prostate
[2] = system: K-562 leukemia
[3] = system: MALME-3M melanoma
[4] = system: MDA-MB-231 breast
[5] = system: RXF 393 renal
[6] = system: SF-268 CNS
[7] = system: SF-295 CNS
[8] = system: SF-539 CNS
[9] = system: UACC-257 melanoma
[10] = system: M14 melanoma

## CCCCCCCCCCCCCCCCCCOP(=O)([O-])OC1CC[N+](C)(C)CC1
[1]
  growth: 54.2% (inactive) and 25.3% (inactive)
[2]
  growth: 30.3% (inactive) and 20.7% (inactive)
[3]
  growth: 69.7% (inactive) and 16.3% (inactive)
[4]
  growth: 11% (inactive) and -10.4% (active)
[5]
  growth: -49% (active) and 41.2% (inactive)
[6]
  growth: 38.9% (inactive) and 13.7% (inactive)
[7]
  growth: 19.5% (inactive) and 0.462% (active)
[8]
  growth: 36.3% (inactive) and 4.21% (active)
[9]
  growth: 45.4% (inactive) and 19% (inactive)
[10]
  growth: -33.9% (active) and -72.8% (active)

## Cc1ccc(N=C=C(c2ccccc2)c2ccccc2)cc1
[1]
  growth: 108% (inactive)
[2]
  growth: 8.39% (active)
[3]
  growth: 95% (inactive)
[4]
  growth: 83.3% (inactive)
[5]
  growth: 92.5% (inactive)
[6]
  growth: 93.5% (inactive)
[7]
  growth: 98% (inactive)
[8]
  growth: 91% (inactive)
[9]
  growth: 89.1% (inactive)
[10]
  growth: -7.3% (active)

## CCCCCCCCCCCCCCCCN(CC)CC
[1]
  growth: -48.4% (active)
[2]
  growth: -73.5% (active)
[3]
  growth: -90.3% (active)
[4]
  growth: -86.9% (active)
[5]
  growth: -86.2% (active)
[6]
  growth: -34.8% (active)
[7]
  growth: -92.9% (active)
[8]
  growth: -98.2% (active)
[9]
  growth: -51.9% (active)
[10]
  growth: -16.9% (active)

## CC1OC(OC2C(OC3CCC4(C)C(CCC5(C)C4CC=C4C6CC(C)(C)CCC6(CO)C(O)CC45C)C3(C)C)OC(C(=O)O)C(OC3OC(COC4OC(CO)C(O)C(O)C4O)C(O)C(O)C3O)C2O)C(O)C(O)C1O (stereo not given)
[1]
  growth: 7.81% (active)
[2]
  growth: -30.8% (active)
[3]
  growth: -73% (active)
[4]
  growth: -86.1% (active)
[5]
  growth: -51.2% (active)
[6]
  growth: 1.99% (active)
[7]
  growth: -85.2% (active)
[8]
  growth: -84.5% (active)
[9]
  growth: -49.3% (active)
[10]
  growth: -67.4% (active)

## O=C(CC1(O)C(=O)Nc2c(Cl)ccc(Cl)c21)c1ccc(Cl)cc1Cl (stereo not given)
[1]
  growth: 103% (inactive)
[2]
  growth: 93.6% (inactive)
[3]
  growth: 100% (inactive)
[4]
  growth: 109% (inactive)
[5]
  growth: 94.5% (inactive)
[6]
  growth: 97.4% (inactive)
[7]
  growth: 100% (inactive)
[8]
  growth: 103% (inactive)
[9]
  growth: 78.8% (inactive)
[10]
  growth: 89.2% (inactive)

## CN(C)CCOc1ccc2c(c1)C(=O)/C(=C\c1ncc([N+](=O)[O-])n1C)C2
[1]
  growth: -37.8% (active)
[2]
  growth: -39.7% (active)
[3]
  growth: -72.7% (active)
[4]
  growth: -21.1% (active)
[5]
  growth: -60.5% (active)
[6]
  growth: -44.4% (active)
[7]
  growth: -12.7% (active)
[8]
  growth: -73.2% (active)
[9]
  growth: -38.6% (active)
[10]
  growth: -67.2% (active)

## C[N+](C)=c1ccc2nc3c(cc(NCCCNc4cc5oc6cc(=[N+](C)C)ccc-6nc5c5ccccc45)c4ccccc43)oc-2c1
[1]
  growth: -100% (active)
[2]
  growth: -0.99% (active)
[3]
  growth: 35.6% (inactive)
[4]
  growth: -36.2% (active)
[5]
  growth: 58.2% (inactive)
[6]
  growth: 55% (inactive)
[7]
  growth: 45% (inactive)
[8]
  growth: -9.59% (active)
[9]
  growth: 65.1% (inactive)
[10]
  growth: 28.9% (inactive)

## CC(C)(C)CC(C)(C)c1ccc(OCCSC(=N)N)cc1
[1]
  growth: 72.4% (inactive)
[2]
  growth: 0.322% (active)
[3]
  growth: -0.257% (active)
[4]
  growth: -7.07% (active)
[5]
  growth: 60.8% (inactive)
[6]
  growth: 55% (inactive)
[7]
  growth: -34.7% (active)
[8]
  growth: -6.57% (active)
[9]
  growth: 76.7% (inactive)
[10]
  growth: -48.5% (active)

## CNc1ccc(N)cc1
[1]
  growth: 121% (inactive)
[2]
  growth: 135% (inactive)
[3]
  growth: 98.1% (inactive)
[4]
  growth: 99% (inactive)
[5]
  growth: 214% (inactive)
[6]
  growth: 114% (inactive)
[7]
  growth: 108% (inactive)
[8]
  growth: 96.8% (inactive)
[9]
  growth: 137% (inactive)
[10]
  growth: 112% (inactive)

## CN(C)C(=O)SC1=C(c2c(Cl)cccc2Cl)C(=O)c2ccccc21
[1]
  growth: -8.29% (active)
[2]
  growth: -8.92% (active)
[3]
  growth: -69.7% (active)
[4]
  growth: 80.6% (inactive)
[5]
  growth: -27.5% (active)
[6]
  growth: 13.3% (inactive)
[7]
  growth: 103% (inactive)
[8]
  growth: 91.1% (inactive)
[9]
  growth: 48.8% (inactive)
[10]
  growth: 23.2% (inactive)

## c1ccc2c(c1)Nc1cc3ccccc3cc1N2
[1]
  growth: 60.9% (inactive)
[2]
  growth: 20.9% (inactive)
[3]
  growth: 28.4% (inactive)
[4]
  growth: 33.1% (inactive)
[5]
  growth: 63.3% (inactive)
[6]
  growth: 66.2% (inactive)
[7]
  growth: 46.2% (inactive)
[8]
  growth: 39.1% (inactive)
[9]
  growth: 37.4% (inactive)
[10]
  growth: 23.9% (inactive)

## Oc1c(Cl)c2ccccc2c2ccccc12
[1]
  growth: 102% (inactive)
[2]
  growth: -12.5% (active)
[3]
  growth: 123% (inactive)
[4]
  growth: 95.5% (inactive)
[5]
  growth: 116% (inactive)
[6]
  growth: 104% (inactive)
[7]
  growth: 120% (inactive)
[8]
  growth: 107% (inactive)
[9]
  growth: 103% (inactive)
[10]
  growth: 108% (inactive)

## CCN(CC)CC(C)(C)C(=O)/C=C/c1ccc(Cl)c(Cl)c1
[1]
  growth: -61.6% (active)
[2]
  growth: 1.04% (active)
[3]
  growth: -52.7% (active)
[4]
  growth: -48.8% (active)
[5]
  growth: -81.9% (active)
[6]
  growth: -0.0402% (active)
[7]
  growth: 48.1% (inactive)
[8]
  growth: -50.4% (active)
[9]
  growth: -5.04% (active)
[10]
  growth: -43.5% (active)

## N#CSCC(=O)c1ccc(Cl)cc1
[1]
  growth: 30.2% (inactive)
[2]
  growth: 44.4% (inactive)
[3]
  growth: 54.8% (inactive)
[4]
  growth: 34.4% (inactive)
[5]
  growth: 25.6% (inactive)
[6]
  growth: 34.6% (inactive)
[7]
  growth: 49.4% (inactive)
[8]
  growth: 22.2% (inactive)
[9]
  growth: 82.3% (inactive)
[10]
  growth: 2.91% (active)

## Oc1c(Br)cc(Cl)cc1C(c1cc(Cl)cc(Br)c1O)C(Cl)(Cl)Cl
[1]
  growth: 31.1% (inactive)
[2]
  growth: 13.7% (inactive)
[3]
  growth: -0.8% (active)
[4]
  growth: -11.3% (active)
[5]
  growth: 12% (inactive)
[6]
  growth: 21.9% (inactive)
[7]
  growth: 9.03% (active)
[8]
  growth: 30.8% (inactive)
[9]
  growth: 33% (inactive)
[10]
  growth: 31.4% (inactive)

## O=[N+]([O-])c1ccc(N=Nc2ccc(O)cc2O)cc1
[1]
  growth: 83.2% (inactive)
[2]
  growth: 20.6% (inactive)
[3]
  growth: 72.5% (inactive)
[4]
  growth: 47.4% (inactive)
[5]
  growth: 20.6% (inactive)
[6]
  growth: 78% (inactive)
[7]
  growth: 50.6% (inactive)
[8]
  growth: 37.7% (inactive)
[9]
  growth: 43.7% (inactive)
[10]
  growth: 51.3% (inactive)

## CC(=O)ON=C1C=CC(=C(C#N)c2ccccc2)C=C1
[1]
  growth: 1.67% (active)
[2]
  growth: 28.1% (inactive)
[3]
  growth: 83.3% (inactive)
[4]
  growth: 13.9% (inactive)
[5]
  growth: 35.5% (inactive)
[6]
  growth: 14.1% (inactive)
[7]
  growth: 39.8% (inactive)
[8]
  growth: 24.5% (inactive)
[9]
  growth: 30.5% (inactive)
[10]
  growth: 22.2% (inactive)

## COc1ccccc1OC(=O)Oc1ccccc1OC
[1]
  growth: 112% (inactive) and 96% (inactive)
[2]
  growth: 125% (inactive) and 104% (inactive)
[3]
  growth: 94.8% (inactive) and 98.5% (inactive)
[4]
  growth: 103% (inactive) and 107% (inactive)
[5]
  growth: 102% (inactive) and 113% (inactive)
[6]
  growth: 111% (inactive) and 94.9% (inactive)
[7]
  growth: 106% (inactive) and 103% (inactive)
[8]
  growth: 121% (inactive) and 103% (inactive)
[9]
  growth: 97.6% (inactive) and 115% (inactive)
[10]
  growth: 103% (inactive) and 99.7% (inactive)

## O=C(Nc1ccc(F)cc1)ON=C1CCCCC1
[1]
  growth: 106% [100 µM] (inactive)
[2]
  growth: 79.6% [100 µM] (inactive)
[3]
  growth: 108% [100 µM] (inactive)
[4]
  growth: 101% [100 µM] (inactive)
[5]
  growth: 102% [100 µM] (inactive)
[6]
  growth: 96.3% [100 µM] (inactive)
[7]
  growth: 100% [100 µM] (inactive)
[8]
  growth: 93.5% [100 µM] (inactive)
[9]
  growth: 98.8% [100 µM] (inactive)
[10]
  growth: 111% [100 µM] (inactive)

## O=Nc1ccccc1N=O
[1]
  growth: 91.2% (inactive)
[2]
  growth: 76.4% (inactive)
[3]
  growth: 74.9% (inactive)
[4]
  growth: 95.8% (inactive)
[5]
  growth: 101% (inactive)
[6]
  growth: 89.4% (inactive)
[7]
  growth: 85.9% (inactive)
[8]
  growth: 76.2% (inactive)
[9]
  growth: 80.9% (inactive)
[10]
  growth: 81.7% (inactive)

## Cc1cc2nc(CS)[nH]c2cc1C
[1]
  growth: 93.9% (inactive)
[2]
  growth: 76.8% (inactive)
[3]
  growth: 95.7% (inactive)
[4]
  growth: 99% (inactive)
[5]
  growth: 76.9% (inactive)
[6]
  growth: 103% (inactive)
[7]
  growth: 102% (inactive)
[8]
  growth: 94.6% (inactive)
[9]
  growth: 101% (inactive)
[10]
  growth: 89.9% (inactive)

## Cc1ccnc2c1ccc1c(C)ccnc12
[1]
  growth: 27.4% (inactive)
[2]
  growth: 12% (inactive)
[3]
  growth: 19.1% (inactive)
[4]
  growth: 31.9% (inactive)
[5]
  growth: 26.2% (inactive)
[6]
  growth: 22.8% (inactive)
[7]
  growth: 18.3% (inactive)
[8]
  growth: -3.71% (active)
[9]
  growth: 2.29% (active)
[10]
  growth: -11.5% (active)

## Cc1ccc(C(=Nc2ccccc2)N=P(c2ccccc2)(c2ccccc2)c2ccccc2)cc1
[1]
  growth: -0.576% (active)
[2]
  growth: 15.6% (inactive)
[3]
  growth: -67.8% (active)
[4]
  growth: -41% (active)
[5]
  growth: -23.3% (active)
[6]
  growth: -0.449% (active)
[7]
  growth: -93.4% (active)
[8]
  growth: -42.9% (active)
[9]
  growth: -17.3% (active)
[10]
  growth: -79% (active)

## Cn1c2c(c3ccccc31)CCN1C[C@@H]3CCCC[C@H]3C[C@@H]21
[1]
  growth: -49% (active)
[2]
  growth: 12.9% (inactive)
[3]
  growth: 3.28% (active)
[4]
  growth: 28.5% (inactive)
[5]
  growth: -24.4% (active)
[6]
  growth: 16.1% (inactive)
[7]
  growth: -30.1% (active)
[8]
  growth: -1.74% (active)
[9]
  growth: 55.4% (inactive)
[10]
  growth: -59.3% (active)

## NC(=O)/C=C/C(=O)c1c(Cl)cccc1Cl
[1]
  growth: -75.9% (active)
[2]
  growth: -19.2% (active)
[3]
  growth: -68.4% (active)
[4]
  growth: -79.1% (active)
[5]
  growth: -41.6% (active)
[6]
  growth: -57.3% (active)
[7]
  growth: 81.9% (inactive)
[8]
  growth: -95.4% (active)
[9]
  growth: -81.7% (active)
[10]
  growth: -96.5% (active)
